How the values were obtained:
Experiment in all cases: PBM binding z-score (relative to random genomic background probes); higher = stronger binding; sequences stand for … in GC…GCGATTGACAGCGTAGAATGAAGG
[1] = test system: PPARg:RXRa DBDmut IVT, anti-RXR (DBD mutation: RXRa K156A/R161A, NR concentration 270 nM, RXRa partner concentration 90 nM)
Outline: (§1)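 Binding buffer was PBS pH 7.4 with 2% milk, 0.02% Triton X-100, 1 mM DTT, 0.2 mg/mL BSA and 0.4 mg/ml salmon testes DNA. In it, ligand-free nuclear receptor dimers were incubated 1 h on custom Agilent 4×180K protein-binding microarrays carrying double-stranded probes. Antibodies against each partner (one per run) detected binding, and z-scores were calculated against random background probes after regression normalization of scanned fluorescence.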

[2] = test system: PPARg:RXRa IVT, anti-PPARg (NR concentration 270 nM, RXRa partner concentration 90 nM)
Outline: as §1

[3] = test system: PPARg DBDmut IVT, anti-PPARg (DBD mutation: PPARg1 K132A/R137A, NR concentration 270 nM)
Outline: as §1

[4] = test system: PPARg homodimer (NR concentration 180 nM)
Outline: as §1

[5] = test system: PXR:RXRa (NR concentration 270 nM, RXRa partner concentration 90 nM)
Outline: as §1

[6] = test system: PXR homodimer (NR concentration 270 nM)
Outline: as §1

[7] = test system: RARa:RXR (NR concentration 270 nM, RXRa partner concentration 90 nM)
Outline: as §1

[8] = test system: RARa homodimer (NR concentration 270 nM)
Outline: as §1

[9] = test system: RARb:RXRa (NR concentration 270 nM, RXRa partner concentration 90 nM)
Outline: as §1

[10] = test system: RARb homodimer (NR concentration 270 nM)
Outline: as §1

[11] = test system: RARg homodimer (NR concentration 270 nM)
Outline: as §1

[12] = test system: RXRa DBDmut IVT, anti-RXR (DBD mutation: RXRa K156A/R161A, NR concentration 90 nM)
Outline: as §1

[13] = test system: RXRa homodimer (NR concentration 180 nM)
Outline: as §1

[14] = test system: THRa:RXRa (NR concentration 90 nM, RXRa partner concentration 90 nM)
Outline: as §1

[15] = test system: THRa homodimer (NR concentration 90 nM)
Outline: as §1

[16] = test system: VDR homodimer (NR concentration 270 nM)
Outline: as §1

[17] = test system: RARg:RXRa (NR concentration 270 nM, RXRa partner concentration 90 nM)
Outline: as §1

[18] = test system: VDR:RXRa (NR concentration 270 nM, RXRa partner concentration 90 nM)
Outline: as §1

Sequence	PBM binding z-score [1]	PBM binding z-score [2]	PBM binding z-score [3]	PBM binding z-score [4]	PBM binding z-score [5]	PBM binding z-score [6]	PBM binding z-score [7]	PBM binding z-score [8]	PBM binding z-score [9]	PBM binding z-score [10]	PBM binding z-score [11]	PBM binding z-score [12]	PBM binding z-score [13]	PBM binding z-score [14]	PBM binding z-score [15]	PBM binding z-score [16]	PBM binding z-score [17]	PBM binding z-score [18]
ATAAGTAGGTTAGGGTCATTCAGAAAGTAGGGAA	6.82	6.77	2.11	3.79	4.78	3.26	5.36	2.72	3.63	3.7	3.3	2.39	5.12	4.31	3.58	4.32		
CCGAGTAGGTTTCGAGGGGGCATTCAGTGCGAAT	2.27	2.41		1.58	3.09	5.29	1.88	0.558	1.28	1.58	1.17	1.67	1.19	2.37	0.874	3.52	1.89	3.65
TCGAGCAGGTTACGGGGGCATTCAGGGATGAAGA	2.41	4.12		1.23	3.03	0.942	3.16	0.368	2.53	2.18	2.29	1.34	2.92	3.65	0.993	2.9	3.37	3.86
CCGAGTAGGTTACGAGGGGGCATTTAGTGCGAAT	4.67	4.43		1.41	4.52	2.55	3.03	0.176	2.09	2.18	2.33	1.31	2.16	3.92	0.585	2.81	3.09	4.94
TCGAGTAGGTAACGGGGGCATTCAGGGATGAAGA	4.46	5.38		1.54	2.44	1.58	2.48	0.232	1.74	1.54	1.09	1.75	1.74	3.76	1.33	2.49	2.02	3.38
CGAACTAGGTCACCAGGACAGCGAAGAGGTTGGA	7.82	8.67	0.871	2.15	1.34	-0.232	2.32	0.196	4.21	3.27	5.1	1.22	3.19	3.27	1.62	0.423		1.88
ATATGTATGTTAGGGTCATTCAGAAAGTAGGGAA	2.61	3.27	2.23	2.64	4.24	1.37	4.82	1.45	3.15	3.03	2.71	2.73	4.9	4.06	3.17	3.27	3.74	
TCGAGAAGGTTACGGGGGCATTCAGGGATGAAGA	3.48	4.73		1.82	3.71	1.24	3.78	0.65	3.65	3.05	3.04	2.36	4.23	4.21	1.42	3.33	4.33	4.82

From the supplement of paper PMC6555819
